Screening data deposited in PubChem by several laboratories.
Most compounds without a hit are left out; they make up all but 2.3% or so of the library.
H9c2 TAG inh – inhibitors of triacylglycerol accumulation, primary screen, cell-based, uHTS, fluorescence, H9c2. H9c2 cells, Nile Red lipid (TAG) fluorescence; cells loaded with 200 µM oleic acid. inhibition, % at 12.5 µM. hit rate 0.66% among 230,000;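 active means pattern-corrected inhibition of lipid staining of at least 50% with the nuclear-stain viability signal not falling by more than 50%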
m-calpain inh – inhibitors of pig calpain II, primary screen, biochemical, fluorogenic peptide substrate, 1536-well. purified calpain II, 30 min. inhibition, % at 16 µM. hit rate 0.37% among 220,000. AID 1236, 2008;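 active means inhibition above about 50%, limit read from the data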
aDG glyco act – activators of alpha-DG glycosylation, primary screen, uHTS, Pro5-aDG cells, AlphaScreen | hit rate 0.22% among 360,000 | activation, % at 10 µM | AID 624168, 2012 | alpha-DG glycosylation AlphaScreen (IIH6); 0% Pro5, 100% B10-LARGE cell signal;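 active means activation of at least 8% versus controls, or a plate z-score of at least 8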;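 further: Pro5 are CHO cells carrying HIG-tagged alpha-DG that lacks glycosylation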
Cardio protect – cardioprotection against H2O2-induced cell death, primary screen, uHTS, H9c2 cells, ATPLite luminescence; H9c2 cardiomyocytes, H2O2 injury protection, 2 h; protection from H2O2 cell death, % at 20 µM; hit rate 0.63% among 360,000; AID 588492, 2011;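 active means compounds giving at least 50% protection of heart cells from peroxide-induced death in the single-dose screen, raw or plate-pattern-corrected value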
beta cell repl – inducers of MIN6 beta-cell proliferation, primary screen, ATP luminescence, uHTS; MIN6 cells proliferation, ATPlite luminescence, 48 h; cells starved in 0.2% serum; 100% = growth in 10% serum; proliferation, % at 10 µM; AID 2380, 2010; hit rate 0.29% among 330,000;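 active means compounds whose signal lies at least 3.5 SD above the mean of all wells on their plate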
FAS TE block – FAS thioesterase domain inhibitors, primary screen, biochemical, fluorescence intensity, uHTS; Fatty acid synthase (Homo sapiens), P49327; recombinant FAS-TE, OMFH fluorogenic substrate, fluorescence endpoint; inhibition, % at 15 µM; hit rate 0.67% among 360,000; AID 602261, 2012;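 active means compounds whose normalised, plate-corrected inhibition of enzyme fluorescence in the single-dose primary screen is 50% or more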
Target sequence (P49327 whole entry, looked up, the tested form may be a part): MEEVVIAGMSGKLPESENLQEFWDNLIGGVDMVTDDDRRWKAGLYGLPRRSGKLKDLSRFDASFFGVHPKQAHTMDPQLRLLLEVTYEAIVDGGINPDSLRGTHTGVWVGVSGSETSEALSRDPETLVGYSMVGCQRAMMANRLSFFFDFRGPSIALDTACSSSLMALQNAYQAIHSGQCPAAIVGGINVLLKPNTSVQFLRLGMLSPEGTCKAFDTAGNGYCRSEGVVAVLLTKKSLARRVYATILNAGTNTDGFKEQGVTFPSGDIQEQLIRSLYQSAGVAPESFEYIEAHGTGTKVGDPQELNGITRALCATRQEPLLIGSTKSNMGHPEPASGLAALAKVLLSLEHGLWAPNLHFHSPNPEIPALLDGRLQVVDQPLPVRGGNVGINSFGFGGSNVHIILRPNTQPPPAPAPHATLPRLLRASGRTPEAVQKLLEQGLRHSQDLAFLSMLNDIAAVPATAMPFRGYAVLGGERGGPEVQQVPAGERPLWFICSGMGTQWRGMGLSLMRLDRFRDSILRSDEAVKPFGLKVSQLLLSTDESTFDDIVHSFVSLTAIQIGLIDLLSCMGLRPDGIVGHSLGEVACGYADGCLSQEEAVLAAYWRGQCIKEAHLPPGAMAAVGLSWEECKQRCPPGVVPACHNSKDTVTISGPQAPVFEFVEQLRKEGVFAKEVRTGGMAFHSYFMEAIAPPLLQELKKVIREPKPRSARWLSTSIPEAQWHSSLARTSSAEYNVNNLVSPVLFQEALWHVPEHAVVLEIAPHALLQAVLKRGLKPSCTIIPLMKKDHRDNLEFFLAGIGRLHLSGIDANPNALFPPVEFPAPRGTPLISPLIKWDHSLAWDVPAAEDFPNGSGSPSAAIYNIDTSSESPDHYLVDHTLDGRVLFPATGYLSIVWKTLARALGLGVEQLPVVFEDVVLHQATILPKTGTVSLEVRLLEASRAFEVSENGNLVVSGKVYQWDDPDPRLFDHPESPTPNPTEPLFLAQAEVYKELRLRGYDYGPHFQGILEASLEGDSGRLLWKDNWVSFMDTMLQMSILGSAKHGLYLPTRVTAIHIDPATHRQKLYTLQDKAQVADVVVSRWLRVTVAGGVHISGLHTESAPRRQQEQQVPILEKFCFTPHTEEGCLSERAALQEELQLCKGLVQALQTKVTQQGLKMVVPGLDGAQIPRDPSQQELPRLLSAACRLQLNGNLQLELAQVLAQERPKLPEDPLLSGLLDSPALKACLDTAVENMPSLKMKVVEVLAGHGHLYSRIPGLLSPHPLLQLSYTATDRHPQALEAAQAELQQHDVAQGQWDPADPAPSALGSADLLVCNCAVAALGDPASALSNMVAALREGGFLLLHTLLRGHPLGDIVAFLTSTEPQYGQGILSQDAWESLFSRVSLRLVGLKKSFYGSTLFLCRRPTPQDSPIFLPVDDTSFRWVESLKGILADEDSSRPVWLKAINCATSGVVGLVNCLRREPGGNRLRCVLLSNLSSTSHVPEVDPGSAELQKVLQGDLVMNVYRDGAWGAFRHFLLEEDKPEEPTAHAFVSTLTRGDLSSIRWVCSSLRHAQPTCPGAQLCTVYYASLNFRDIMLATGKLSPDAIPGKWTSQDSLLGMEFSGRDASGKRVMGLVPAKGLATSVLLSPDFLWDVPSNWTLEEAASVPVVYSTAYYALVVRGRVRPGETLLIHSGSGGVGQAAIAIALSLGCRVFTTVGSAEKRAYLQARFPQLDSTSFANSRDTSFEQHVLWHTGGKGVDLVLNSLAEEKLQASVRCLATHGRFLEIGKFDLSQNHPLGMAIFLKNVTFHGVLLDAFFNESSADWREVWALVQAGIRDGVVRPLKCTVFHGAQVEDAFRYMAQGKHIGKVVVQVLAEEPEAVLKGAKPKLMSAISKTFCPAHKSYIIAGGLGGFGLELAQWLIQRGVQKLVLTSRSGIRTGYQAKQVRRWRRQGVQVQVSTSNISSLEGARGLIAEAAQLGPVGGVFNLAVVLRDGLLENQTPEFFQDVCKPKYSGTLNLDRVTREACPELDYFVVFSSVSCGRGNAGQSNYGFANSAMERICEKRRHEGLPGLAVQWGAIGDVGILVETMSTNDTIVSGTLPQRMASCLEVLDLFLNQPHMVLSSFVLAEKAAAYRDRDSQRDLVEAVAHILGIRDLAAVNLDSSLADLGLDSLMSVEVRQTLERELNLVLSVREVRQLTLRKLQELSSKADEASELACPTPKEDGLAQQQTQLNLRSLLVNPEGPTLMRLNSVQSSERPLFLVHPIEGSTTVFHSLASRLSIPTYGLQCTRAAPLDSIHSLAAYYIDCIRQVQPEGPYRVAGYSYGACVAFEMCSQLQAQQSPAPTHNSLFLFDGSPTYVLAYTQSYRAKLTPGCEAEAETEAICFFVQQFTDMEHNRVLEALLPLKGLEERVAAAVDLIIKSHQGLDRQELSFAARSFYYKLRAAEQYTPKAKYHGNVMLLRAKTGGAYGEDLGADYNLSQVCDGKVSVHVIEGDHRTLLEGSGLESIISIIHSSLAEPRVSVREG
FAS-TE inh conf – FAS thioesterase domain inhibitors, confirmation, biochemical, fluorescence intensity, single concentration. shares compounds with FAS TE block. recombinant FAS-TE, OMFH fluorogenic substrate. inhibition, % at 15 µM. hit rate 45% among 2,300. AID 624325, 2012;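 active means compounds inhibiting the enzyme by at least 50% at 15 µM in any one of the replicates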
Of the large screens only hits and unclear results are named; the others gave an inactive call (follow-up assays come after a bar, where shown).

O=C(NC(Cc1c[nH]c2ccccc12)C(=O)Nc1ccc(F)c([N+](=O)[O-])c1)c1cccs1 (centres undefined)	FAS TE block 63 (no result: H9c2 TAG inh) | FAS-TE inh conf 63
O=C(/C=C/c1cccc([N+](=O)[O-])c1)N1CCN(c2ccccc2F)CC1	FAS TE block 56 (no result: H9c2 TAG inh) | FAS-TE inh conf 42
COc1ccc(-c2noc(CCCC(=O)NC3CCCCC3)n2)cc1	none (no result: H9c2 TAG inh, m-calpain inh)
Cc1sc(NC(=O)Cc2ccc3c(c2)OCO3)nc1-c1ccc2c(c1)CCN2C(=O)c1ccccc1F	FAS TE block 81 (no result: H9c2 TAG inh) | FAS-TE inh conf inactive
O=C1c2ccc(-c3ccc(Cl)c(C(F)(F)F)c3)cc2S(=O)(=O)c2cccc(C(=O)N3CCN(c4ncc(Br)cn4)CC3)c21	FAS TE block 69 (no result: m-calpain inh) | FAS-TE inh conf inactive
CCOC1=C2CN(S(=O)(=O)c3ccc(C)cc3)[C@@H](c3cccs3)C[C@H]2[C@H]2C(=O)N(c3ccccc3)C(=O)[C@H]2C1	FAS TE block 78 (no result: H9c2 TAG inh, m-calpain inh, beta cell repl) | FAS-TE inh conf inactive
O=C(OCc1c(F)cccc1Cl)c1cccnc1Cl	none (no result: H9c2 TAG inh, m-calpain inh)
O=C1OCCN1C(=O)[C@H]1[C@H](c2ccc([N+](=O)[O-])cc2)C(c2ccccc2)=NN1c1ccc(Br)cc1	Cardio protect 55, FAS TE block 90 (no result: m-calpain inh, beta cell repl) | FAS-TE inh conf inactive
CCOc1ccc(CNC(=O)Cn2nc(C)n3nc(-c4ccccc4)cc3c2=O)cc1	none (no result: H9c2 TAG inh, m-calpain inh)
O=C(CN1CCN(CC(=O)Nc2cccc(F)c2)CC1)Nc1ccc(-c2ccccc2)cc1	none (no result: H9c2 TAG inh, m-calpain inh)
COc1cc2c(cc1NC(=O)COC(=O)[C@@H](NS(=O)(=O)c1ccccc1)C(C)C)oc1ccccc12	FAS TE block 67 (no result: H9c2 TAG inh) | FAS-TE inh conf inactive
O=[N+]([O-])c1ccc(S(=O)(=O)NN=Cc2ccc(Cl)c(Cl)c2)cc1	FAS TE block 81 (no result: m-calpain inh, beta cell repl) | FAS-TE inh conf 89
CCN(C(=O)c1cc(OC)c(OC)c(OC)c1)C1CCCCC1	none (no result: m-calpain inh, beta cell repl)
CCOC(=O)c1sc(=S)n(-c2ccc(OC)cc2)c1C	none
O=C(NNc1ccc(O)cc1)c1ccc(Br)cc1	none (no result: H9c2 TAG inh)
COc1ccc(CNC(=O)c2ccc(N3CCC4(CC3)CC(c3ccc(Cl)cc3)=NO4)c(NC(=O)c3ccccc3)c2)cc1	none (no result: m-calpain inh)
O=C1NC(Cc2ccc(O)cc2)c2nc3ccc(Cl)cc3c(=O)n2-c2cc(Cl)ccc21 (centres undefined)	none (no result: H9c2 TAG inh, m-calpain inh, aDG glyco act, Cardio protect, FAS TE block)
O=C(Cn1cc(COc2c(F)c(F)c(Br)c(F)c2F)nn1)c1ccc(O)cc1	none (no result: m-calpain inh, beta cell repl)
CCN(CC)c1ccc(S(=O)(=O)N2CCOCC2)cc1NC(=O)CSc1nnc(N)s1	none (no result: m-calpain inh)
C[C@H](CO)N1C[C@H](C)[C@@H](CN(C)C(=O)Nc2ccccc2)Oc2c(NC(=O)Nc3ccc(C(F)(F)F)cc3)cccc2C1=O	FAS TE block 83 (no result: H9c2 TAG inh, m-calpain inh) | FAS-TE inh conf 92
Cc1ccc(Sc2nc(C)c([N+](=O)[O-])c(C)c2C#N)cc1	none
Cc1ccc(S(=O)(=O)N2CCN(c3ncnc4scc(-c5ccccc5)c34)CC2)cc1	FAS TE block 52 (no result: m-calpain inh) | FAS-TE inh conf inactive
O=C(CNC(=O)c1nn(Cc2ccccc2)c(=O)c2ccccc12)Nc1ccc(F)c(F)c1F	none (no result: m-calpain inh)
COc1ccc(CN2CC(=O)N3[C@H]4c5ccc(OC)cc5OC[C@@H]4[C@H](c4ccccc4)[C@]3(C)C2=O)cc1	FAS TE block 66 (no result: H9c2 TAG inh, m-calpain inh) | FAS-TE inh conf inactive
CC(C)n1cc2c(N)ncnc2n1	none (no result: m-calpain inh, beta cell repl)
N#Cc1cc(-c2ccc(Cl)cc2)cn(Cc2c(Cl)cccc2Cl)c1=O	FAS TE block 62 (no result: H9c2 TAG inh) | FAS-TE inh conf inactive
Cc1cc(C)c(Cn2cnc(-c3ccc([N+](=O)[O-])cc3)c2)c(C)c1	FAS TE block 54 (no result: H9c2 TAG inh) | FAS-TE inh conf 53
C[C@H]1CN([C@@H](C)CO)C(=O)c2cccc(NC(=O)Nc3ccc(C(F)(F)F)cc3)c2O[C@@H]1CN(C)S(=O)(=O)c1ccccc1	none (no result: m-calpain inh)
O=C(CSc1nc2ccccc2c(=O)n1-c1ccc(F)cc1)Nc1cc(S(=O)(=O)N2CCOCC2)ccc1Cl	FAS TE block 78 (no result: H9c2 TAG inh) | FAS-TE inh conf inactive
O=C(Nc1ccc2c(c1)OCCO2)C(c1cc2ccccc2o1)N1CCN(c2ccc(C(F)(F)F)cn2)CC1 (centres undefined)	FAS TE block 55 (no result: H9c2 TAG inh, m-calpain inh, beta cell repl) | FAS-TE inh conf inactive
Cc1ccc(S(=O)(=O)N2C[C@H]3C(=O)C[C@@H]4C(=O)N(c5ccccc5)C(=O)[C@@H]4[C@@H]3C[C@H]2c2cccc(Cl)c2)cc1	FAS TE block 85 (no result: H9c2 TAG inh, m-calpain inh, beta cell repl) | FAS-TE inh conf inactive
CCc1ccc([C@H]2C[C@H]3[C@H]4C(=O)N(c5ccccc5)C(=O)[C@H]4CC(=O)[C@@H]3CN2S(=O)(=O)c2ccc(C)cc2)cc1	FAS TE block 74 (no result: H9c2 TAG inh, m-calpain inh, beta cell repl) | FAS-TE inh conf inactive
COc1ccc(/C=N/NC(=O)c2ccccc2Cl)cc1CSc1nc2ccccc2s1	none
Nc1c(Cl)cc(-c2[nH]c3cc(C(=O)NCCO)ccc3c(=O)c2O)cc1Cl	none (no result: m-calpain inh)
O=C(Nc1ccc2oc(-c3cccnc3)nc2c1)c1ccc(Br)o1	none
CCOc1ccc(-c2ccc(NS(=O)(=O)c3cc([N+](=O)[O-])c(C)c([N+](=O)[O-])c3)cc2)nn1	FAS TE block 84 (no result: H9c2 TAG inh, m-calpain inh) | FAS-TE inh conf 83
COC(=O)c1sc2ccccc2c1NC(=O)c1ccc(S(=O)(=O)N2CCCCC2)cc1	FAS TE block 62 (no result: H9c2 TAG inh) | FAS-TE inh conf inactive
C=C(C)Cn1c2ccc(NC(=O)NCc3ccccc3)cc2c(=O)n1C	none (no result: m-calpain inh, beta cell repl)
CN(N=Cc1ccc([N+](=O)[O-])cc1)c1ccccn1	FAS TE block 50 (no result: m-calpain inh, beta cell repl) | FAS-TE inh conf inactive
COc1ccc2c(c1)OC[C@H]1[C@H]2N2C(=O)CN(Cc3ccc(Cl)cc3)C(=O)[C@@]2(C)[C@H]1c1ccccc1	FAS TE block 75 (no result: m-calpain inh) | FAS-TE inh conf inactive
C[C@@H]1CCCCO[C@H](CN(C)C(=O)Nc2cccc3ccccc23)[C@@H](C)CN([C@H](C)CO)C(=O)c2cc(NC(=O)c3ccccc3)ccc2O1	FAS TE block 78 (no result: m-calpain inh, beta cell repl) | FAS-TE inh conf inactive
CC1(C(=O)NS(=O)(=O)c2cccc(F)c2)CCN1C(=O)CCC1CCCC1 (centres undefined)	none (no result: m-calpain inh, beta cell repl)
Cc1ccc(S(=O)(=O)Nc2ccc3c(c2)C(=O)N([C@H](C)CO)C[C@H](C)[C@@H](CN(C)Cc2ccc(-c4ccccc4)cc2)O3)cc1	FAS TE block 81 (no result: m-calpain inh) | FAS-TE inh conf inactive
O=C(N/N=C/c1cn(-c2ccccc2)nc1-c1cccs1)c1ccc(Cl)cc1	none (no result: H9c2 TAG inh)
C[C@@H]1CN([C@H](C)CO)C(=O)c2cccc(NC(=O)NC3CCCCC3)c2O[C@@H]1CN(C)C(=O)Nc1ccc(C(F)(F)F)cc1	FAS TE block 77 (no result: m-calpain inh) | FAS-TE inh conf 70
COc1ccc(S(=O)(=O)N(C)C[C@H]2Oc3c(NC(=O)Nc4ccc(C(F)(F)F)cc4)cccc3C(=O)N([C@H](C)CO)C[C@@H]2C)cc1	H9c2 TAG inh 57, FAS TE block 61 (no result: m-calpain inh) | FAS-TE inh conf inactive
COCCCNC(=O)C[C@H]1C[C@H](C(=O)N2CCOCC2)[C@@]2(CCC3CCCC3)c3[nH]c4ccc(Cl)cc4c3CCN2C1=O	FAS TE block 86 (no result: m-calpain inh, beta cell repl) | FAS-TE inh conf inactive
